In the library only some 7.3% were active in any assay of this set; here they are far more common.
ELG1 genotoxic: qHTS screen for small molecules that induce genotoxicity in human embryonic kidney (HEK293T) cells expressing luciferase-tagged ELG1; HEK293T ELG1-luciferase reporter, luminescence, 16 h; Potency, µM (highest dose often 46 µM), for the others: at the highest dose activity change, positive = activation, hits mostly activators; hit rate 1.3% among 330,000; further: % of control where 0% means no effect; nearly all actives have a fitted effect of over 60% in size
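Screening used a luciferase reporter fused to human ELG1 in HEK293T cells. Luminescence was read on a CCD plate imager after 16 hr exposure and 30 min ONE-Glo incubation.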
NPC1 prom act: qHTS Assay for NPC1 Promoter Activators | Huh7 NPC1 promoter luciferase reporter, 24 h | AID 485313, 2010 | hit rate 2.4% among 320,000 | Potency, µM (top dose mostly 9.22 µM), without a hit: at the highest dose activation, hits mostly activators; further: % of control where 0% means no effect; nearly all actives have a fitted effect of over 60% in size
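Compounds in DMSO were transferred onto Huh7 NPC1-luciferase reporter cells pre-incubated 2 h; after 24 h at 37 °C, Amplite reagent was dispensed and luminescence recorded 10 min later.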
Luc counter: Counterscreen for Luciferase (Kinase-Glo TM) Inhibition | Luciferin 4-monooxygenase (Photuris pensylvanica), Q27757 | Kinase-Glo luciferase, ATP luminescence, 8 min | Potency, µM (doses to about 38.3 µM), for the others: at the top dose activity change, negative = inhibition, hits mostly inhibitors | hit rate 0.28% among 200,000; further: on the % scale 0 is the no-effect control and ±100 the full control effect; nearly all actives have a fitted effect of over 60% in size
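Compound is pinned into ATP-containing buffer (10 uM ATP, imidazole pH 7.2, 7 mM MgCl2). Kinase-Glo luciferase reagent is then added. Light output is recorded following an 8-min room-temperature incubation.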
SMN2 splice enh: qHTS Assay for Enhancers of SMN2 Splice Variant Expression. HEK293 SMN2-luciferase splicing reporter, luminescence, 30-36 h. hit rate 2.8% among 210,000. Potency, µM (doses to about 46.1 µM), without a hit: at the highest dose activity change, positive = activation, most hits filed as activators. AID 1458, 2008; further: % of control where 0% means no effect; nearly all actives have a fitted effect of over 55% in size
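qHTS luciferase splicing reporter: luminescence rises when SMN2 exon 7 is included in transfected HEK293 cells. Compound exposure lasted 30-36 h at 37C, with 4.5 mM final sodium butyrate as control, followed by a ONE-Glo read.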
Rab9 promoter act: qHTS Assay for Rab9 Promoter Activators; Potency, µM (series often up to 9.22 µM), inactives show at the top dose activation, negative = inhibition, hits mostly activators; hit rate 2.8% among 320,000; Huh7 Rab9 promoter-luciferase reporter, luminescence, 24 h; further: % of control where 0% means no effect; nearly all actives have a fitted effect of over 60% in size
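Cell-based reporter: Huh7 stable for Rab9 promoter-driven luciferase, plated in reduced-serum medium with 10% FBS at 1500 cells/well, compound-treated 24 h at 37 °C, luminescence read after 10 min reagent.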
FLuc modulator: qHTS profiling assay for firefly luciferase inhibitor/activator using purifed enzyme and Km concentrations of substrates (counterscreen for miR-21 project); purified FLuc, Km substrates, luminescence inhibition; Potency, µM (doses to about 57.5 µM), inactives show top-dose activity change, negative = inhibition, hits mostly inhibitors; hit rate 6.9% among 360,000;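 further: plate controls were vehicle for no effect and reference inhibitor for full effect; nearly all actives have a fitted effect of over 55% in size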
Target sequence (P08659 whole entry, looked up): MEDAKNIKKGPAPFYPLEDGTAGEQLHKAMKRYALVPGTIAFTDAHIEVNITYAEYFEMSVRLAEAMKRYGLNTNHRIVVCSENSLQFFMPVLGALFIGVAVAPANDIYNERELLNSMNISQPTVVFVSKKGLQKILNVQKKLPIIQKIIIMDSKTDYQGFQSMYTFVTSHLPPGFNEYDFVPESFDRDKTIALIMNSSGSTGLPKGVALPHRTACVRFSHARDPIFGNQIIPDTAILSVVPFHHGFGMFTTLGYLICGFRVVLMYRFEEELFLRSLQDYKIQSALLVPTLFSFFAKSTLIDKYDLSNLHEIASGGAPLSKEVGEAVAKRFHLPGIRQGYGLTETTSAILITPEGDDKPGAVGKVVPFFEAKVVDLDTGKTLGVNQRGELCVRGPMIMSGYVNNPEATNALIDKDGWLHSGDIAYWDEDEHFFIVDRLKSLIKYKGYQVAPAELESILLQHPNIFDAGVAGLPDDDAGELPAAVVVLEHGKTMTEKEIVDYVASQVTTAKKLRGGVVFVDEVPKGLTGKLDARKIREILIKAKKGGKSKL
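Purified P. pyralis luciferase (10nM final) with 10uM D-luciferin and 10uM ATP (Km levels) in 50mM Tris acetate pH 7.5, 10mM Mg acetate, 0.01% Tween-20, 0.05% BSA; qHTS 6-point titration, ~60 µM downward; luminescence read.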
The depositor's hits bear a star; ? = inconclusive; . = no result given; [ ] = remark or other dose. The call rests on the fitted dose curve; in most records, active means well fitted curve in the direction sought with a large enough effect; inconclusive means small, poorly fitted or top-dose-only effect, or another doubt; inactive means no such curve, though single readings can be large; an effect the other way counts as inactive or inconclusive. Potency means the concentration at half of the fitted maximal effect.

SMILES	ELG1 genotoxic	NPC1 prom act	Luc counter	SMN2 splice enh	Rab9 promoter act	FLuc modulator
COCC(C)N=C1NN=C(c2ccc(NC(C)=O)cc2)CS1 (stereo unspecified)	14%	26%	-1%	?	?	?
COC(=O)c1ccccc1NC(=O)c1ccc2c(c1)OCCO2	13%	3%	4%	?	18%	?
COc1cccc(/C=C2\SC(=S)N(CCC(=O)NC3C=CS(=O)(=O)C3)C2=O)c1 (stereo unspecified)	16%	21%	.	.	2%	4.8µM*
Cc1cc2nc(-c3ccc(NC(=O)C(C)C)cc3)oc2cc1C	0.82µM*	0.45µM*	4%	2.8µM*	0.63µM*	0.85µM*
Cc1ccc(NC(=O)Nc2cccs2)cc1	16%	2.8µM*	-3%	16µM*	2.2µM*	2.4µM*
Cn1c(C[C@@H](O)c2nc3ccccc3n2C)nc2ccccc21	.	.	1%[7.66 µM]	-3%[9.22 µM]	.	.
Cc1cc(C)c(C#N)c(Sc2ccccc2N)n1	?	3%	3%	-2%	2%	15µM*
COc1ccc(CNC(=O)COC(=O)c2cccs2)cc1	2%	0%	.	.	-6%	24µM*
O=S(=O)(NCCNC/C=C/c1ccc(Br)cc1)c1cccc2cnccc12	.	.	-5%	-77%	.	.
COc1cccc2cc(CC(=O)c3ccc(C)c(C)c3)c(=O)oc12	9%	6%	.	.	24%	17µM*
Cc1ccc(-n2nnc(-c3nccn3C)n2)cc1	1.8µM*	0.5µM*	.	.	0.35µM*	1.3µM*
CCN(CC)c1ccc(NS(=O)(=O)c2ccc3c(c2)CCCN3C(C)=O)c(C)c1	.	.	.	.	.	-4%
COc1cc(N=c2ssnc2Cl)c(OC)cc1Cl	-3%	-1%	11%	0%	1%	17µM*
Cc1nc(-c2ccc(F)cc2)sc1CCNC(=O)c1ccccc1C(F)(F)F	.	.	.	.	.	-9%
O=C(NC(=S)Nc1cccc(O)c1)c1ccco1	?	?	.	.	?	11µM*
Nn1c(Nc2ccccc2)nc2ccccc21	?	2.8µM*	-22%	?	4µM*	11µM*
COCCn1cnnc1SCC(=O)Nc1cc(C)on1	5%	.	.	.	.	.
Cc1cc(C)cc(NC(=O)c2ccc3c(c2)nnn3C2CCCC2)c1	.	.	.	.	.	-8%
NC(=O)c1c(NC(=O)c2cc(-c3ccc(F)cc3)on2)sc2c1CCCC2	.	.	.	4%	.	-18%
CCn1c(SCC(=O)Nc2ccc(C(C)=O)cc2)nc2nc3c(cc2c1=O)CCCC3	?	12%	-2%	-76%	21%	?
Cc1cnc(NC(=O)CSc2nnc(COc3ccccc3)o2)s1	-1%	-3%	.	.	0%	6%
CCOc1ccc(N(Cc2cc3cc(C)ccc3[nH]c2=O)C(=O)c2cccc(Cl)c2)cc1	.	.	.	7%	.	4%
CC12C=C(/C=C/CCc3ccco3)C(C)(C1)[C@H](CCc1ccco1)CC2=O (stereo partly specified)	.	.	0%	-4%	.	.
COc1ccc(-n2ncc(N(C)n3cccc3)c(Cl)c2=O)cc1	?	1.3µM*	.	.	0.56µM*	4.8µM*
COc1ccc(-n2c(C)cc(/C=C3\SC(=S)NC3=O)c2C)cc1	4%	?	-2%	.	?	5.4µM*
CC1Oc2ccccc2C=C1/C=N\NC(=O)c1cccnc1 (stereo unspecified)	?	18%	.	.	15%	17µM*
Cc1cc(C)cc(C(=O)NC(=S)Nc2ccc3c(c2)OCCO3)c1	?	?	.	.	?	6.7µM*
CCN(CC)CCNC(=O)c1ccc2c(c1)NC(=O)C(CS(=O)(=O)Cc1ccc(F)cc1Cl)N2 (stereo unspecified)	.	.	.	.	.	-6%
O=C1c2ccccc2C(=O)N1OCc1cccc(Cl)c1	3%	0%	18%	-20%	4%	19µM*
O=C(Nc1ccccc1)Nc1nccs1	-1%	16%	-2%	?	25%	24µM*

Bioassay records deposited in PubChem BioAssay by National Center for Advancing Translational Sciences (NCATS).
